Compounds with a hit are over-represented: about 20% of the library has one in this group of screens.
Pf growth 48h – Primary qHTS for delayed death inhibitors of the malarial parasite plastid, 48 hour incubation. P. falciparum luciferase growth in erythrocytes, 48 h. Potency, µM (series often up to 28.7 µM), inactives show top-dose activity change, negative = inhibition, hits mostly inhibitors. hit rate 5.9% among 310,000; further: potency means the concentration at half of the fitted maximal effect; on the % scale 0 is the no-effect control and ±100 the full control effect
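First compound was added to culture medium, then infected red cells at 0.1% parasitemia and 2% hematocrit (final). After incubation at 37 C under 5% CO2, luciferase detection reagent was dispensed and light output recorded.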
HCMV inh – qHTS Assay for inhibitors of the human cytomegalovirus (HCMV); AID 1259415, 2018; activity change, negative = inhibition, % at 57.5 µM; HFF cells, HCMV-luciferase reporter, 72 h; active compounds read low; hit rate 4.5% among 410,000; in the data active means activity change below about -60%; inconclusive means no clear call, values can overlap the other calls; inactive means above about -39%; further: on the % scale 0 is the no-effect control and ±100 the full control effect
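Two-dose cell screen: HFF monolayers treated with compounds and infected with luciferase-expressing HCMV at 1 PFU/cell, 72 h at 37C, then lysed for luciferase measurement.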
Shiga toxin inh – A qHTS for Small Molecule Inhibitors of Shiga Toxin; Vero cells, Shiga toxin protein synthesis inhibition reporter; inhibition, % at 38.7 µM; hit rate 9.2% among 290,000; AID 2315, 2010; in the data active means inhibition mostly above about 28%, no sharp cut-off; inactive means mostly below about 43%; further: 0% is about no effect
Cycloheximide cs – Cycloheximide Counterscreen for Small Molecule Inhibitors of Shiga Toxin; cell reporter, cycloheximide protein synthesis inhibition counterscreen; max response, %; hit rate 12% among 300,000; AID 2314, 2010; in the data active means max response mostly above about 13%, no sharp cut-off; inactive means mostly below about 14%; further: read at 38.3 µM for the half of the compounds with a filed dose; 0% is about no effect
Pf growth 96h – Primary qHTS for delayed death inhibitors of the malarial parasite plastid, 96 hour incubation; P. falciparum luciferase reporter growth, 96 h; Potency, µM (top dose mostly 28.7 µM), for the others: at the top dose activity change, negative = inhibition, most hits filed as inhibitors; hit rate 6.9% among 320,000; further: potency means the concentration at half of the fitted maximal effect; on the % scale 0 is the no-effect control and ±100 the full control effect
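Readout is luminescence from an integrated firefly luciferase in P. falciparum. Red cells, 2% hematocrit and 0.05% parasitemia final, were cultured with compound through two parasite generations (96 hours) at 37 C, 5% CO2.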
An asterisk follows results filed as active; ? = inconclusive; / = not tested or not shown; + = active, no number; ! = not active in a repeat. Unless noted, the call rests on the fitted dose curve; in most records, active means well fitted inhibition curve with a large enough effect; inconclusive means small, poorly fitted or top-dose-only effect, or another doubt; inactive means no such curve, though single readings can be large or run the other way.

SMILES | Pf growth 48h | HCMV inh | Shiga toxin inh | Cycloheximide cs | Pf growth 96h
COc1ccc(CNC(=O)Cn2nnc3ccccc3c2=O)cc1 | 89.8% | -13.4 | 59.8* | 22.3* | 86.2%
CCCCNC(=O)CCn1c(=O)c2ccccc2n(Cc2ccccc2C#N)c1=O | / | 2.8 | / | / | /
O=C(NC(=S)N1CCCCC1)c1csc([N+](=O)[O-])c1 | 14.7µM* | ? | 7.5 | -2.3 | 5.22µM*
CCOc1ccccc1OCC(=O)Nc1cc(C)on1 | / | -26.6 | / | / | /
CCNc1oc(-c2ccccc2F)nc1S(=O)(=O)c1ccccc1 | -3.2% | / | -12.3 | 13.2 | ?
Cc1ccc(C(=O)NC(=S)Nc2ccc(N3CCN(C(=O)c4ccco4)CC3)cc2)cc1 | ? | ? | -11.4 | 11.1 | 5.22µM*
Cn1nc(C(=O)OCC(=O)NCc2ccc(Cl)cc2)c2ccccc2c1=O | / | -21.4 | / | / | /
Cc1ccc(-n2[nH]c(=O)c(-c3ccccn3)c2C)cc1 | -37.3% | ? | -8.8 | -1.5 | 7.1%
CN1CCN(S(=O)(=O)c2ccc(NC(=O)c3cccc(S(=O)(=O)N4CCCC4)c3)cc2)CC1 | 11.7µM* | 5.9 | -20.6 | 3.6 | ?
Cc1cccc(NC(=O)CNC(=O)C23CC4CC(CC(Cl)(C4)C2)C3)n1 | ? | -4.2 | / | / | 9.8%
CC1CCCCN1C(=O)CSc1nnc(-c2cccc(Cl)c2)o1 (centres undefined) | / | 26.6 | / | / | /
COC(=O)Nc1ccc2c(c1)Nc1ccccc1CC2 | -6.1% | 0.8 | / | + | 50.6%
Cc1cccc(-c2nnc(SCC(=O)NC3CCCCC3)o2)c1 | / | -7.2 | / | / | /
Cc1nc(-c2ccccc2)sc1C(=O)CSc1ccccc1 | 5.4% | 18.0 | 14.5 | 15.1 | -2.6%
O=C(Nc1ccccc1Cc1ccccc1)c1ccccc1NS(=O)(=O)c1ccc(Cl)s1 | 15.3% | -103.5* | -5.4 | -3.8 | ?
Cc1c(C(N)=O)cc([N+](=O)[O-])cc1[N+](=O)[O-] | -1.9% | -3.9 | / | / | -7.8%
Cn1c(NCc2ccccc2)nc2c1c(=O)n(Cc1ccccc1)c(=O)n2C | 7.38µM* | -1.8 | 12.7 | -3.5 | 3.7µM*
CCOc1cccc(-c2csc(C3COc4ccccc4O3)n2)c1 (centres undefined) | 111.3% | 96.8 | 30.5 | 27.7* | 290.0%
CC/C(=N\NC(=O)c1cccnc1)c1ccc2c(c1)OCCO2 | -11.0% | -14.6 | 14.0 | 6.5 | 0.928µM*
COc1ccc2c(c1)CCc1c(C(=O)Nc3c(C)nn(Cc4ccccc4)c3C)noc1-2 | / | -67.1*! | -11.3 | -2.9 | 228.0%
CCC(C)OC(=O)/C(C#N)=C\c1ccc(-c2ccccc2Cl)o1 (centres undefined) | / | 20.3 | / | / | /
CC(NC(=O)CCCc1c[nH]c2ccccc12)c1ccc(F)cc1 (centres undefined) | ? | 3.2 | -1.4 | 6.7 | -2.7%
CCN(CC)c1ccc(/C=C2/C(=O)c3ccc(C(=O)O)cc3C2=O)cc1 | -5.1% | 9.9 | 67.8* | 76.9* | 7.2%
CCOC(=O)C1(Cc2ccccc2Cl)CCN(S(C)(=O)=O)CC1 | 0.6% | 11.2 | -8.6 | -0.5 | ?
C[N+](C)(C)CC(=O)N/N=C/c1c2ccccc2cc2ccccc12 | 9.28µM* | 36.3 | 17.8 | -8.2 | 6.57µM*
SMILES | Pf growth 48h | HCMV inh | Shiga toxin inh | Cycloheximide cs | Pf growth 96h
O=C(Nc1ccncc1)c1ccc(NS(=O)(=O)c2cccc(F)c2)cc1 | ? | -29.8 | -8.2 | -3.8 | ?
Cc1ccc(C)n1C1C(=O)N(C)c2ccc(OC(F)(F)F)cc21 (centres undefined) | / | -1.2 | / | / | /
CCc1nnc(NC(=O)CSc2ncc(-c3ccccc3)[nH]2)s1 | 23.8% | 8.3 | 20.0 | 38.0* | /
CCc1ccc(/C=C2\SC(=S)N(CCCC(=O)Nc3ccccn3)C2=O)cc1 | ? | -103.0* | -22.9 | -5.8 | 106.1%
COC(=O)C/C(O)=C(/N=Nc1cccc(C(F)(F)F)c1)C(=O)OC | 27.8% | -28.6 | -15.2 | 0.7 | 46.9%
O=C([C@H](Cc1ccccc1)N1C(=O)c2ccccc2C1=O)N1CCOCC1 | 21.7% | 3.4 | -22.3 | 6.6 | -0.8%
CCN1C(=O)/C(=C\c2ccncc2)SC1=S | -0.3% | -33.4 | -5.5 | 1.3 | 39.0%
CCOC(=O)c1sc(NC(=O)c2nc(SC)ncc2Cl)c(C(=O)OCC)c1C | / | 6.4 | / | / | /
CCOC(=O)c1c(S(=O)(=O)N2CCCC(C(=O)Nc3ccc(C)cn3)C2)c(C)n(C)c1C (centres undefined) | 13.1µM* | -6.9 | -6.1 | -0.5 | 16.6%
COc1cccc(NC(=O)NCc2ccccc2Cl)c1 | / | 6.7 | / | / | /
O=C1C(Cc2c[nH]c3ccccc23)NC(=S)N1Cc1ccccc1 (centres undefined) | ? | 50.4 | 3.8 | -6.6 | 13.1µM*
O=C(NC1CCCCCC1)C1CCCN(c2ncccn2)C1 (centres undefined) | ? | 19.0 | 37.7 | 24.3* | -0.1%
COc1ccccc1-c1nnc2sc(COc3ccc(Cl)cc3Cl)nn12 | ? | -14.6 | -22.1 | -2.1 | 10.4µM*
Cc1ccccc1N/C(SCc1cccc(Br)c1)=C(/C#N)C(N)=O | -28.9% | -68.5* | -9.1 | 0.5 | ?
OCCC1CN(Cc2cccn2-c2ncccn2)CCN1Cc1ccccc1 (centres undefined) | -5.9% | -21.0 | -4.3 | -2.6 | 13.1µM*
CCSc1ccc([C@@H]2[C@@H]3C(=O)N(C)C(=O)[C@@H]3[C@]3(C(=O)OC)CCCCN23)cc1OC | / | 14.6 | / | / | /
Cc1cc(=O)[nH]c(SCC(=O)Nc2ccc(F)cc2)c1C#N | 10.0% | -8.8 | -2.6 | 6.7 | 33.0%
Cc1cc(C)c(/C=C/c2onc(C)c2S(=O)(=O)N2CCC(C(=O)Nc3ccc(Cl)c(C(F)(F)F)c3)CC2)c(C)c1 | / | -96.8* | / | / | /
CCOC(=O)C1(Cc2ccc(Cl)cc2)CCN(C(=O)c2cnc(C)cn2)CC1 | -13.9% | 33.7 | 14.2 | 0.2 | -2.3%
CC1CCCCC1NC(=O)COC(=O)c1c2c(nc3ccccc13)/C(=C\c1ccco1)CC2 (centres undefined) | / | -13.5 | / | / | /
Cc1csc(NC(=O)C2C3C=CC(C3)C2C(=O)O)n1 (centres undefined) | / | 26.1 | -6.7 | -1.4 | 18.3%
COc1ccc(C[C@H]2CN3C(=NC[C@@H]3C(C)C)N2CCNC(=O)c2ccc(C)c(Br)c2)cc1 | ? | / | -9.4 | -3.6 | 2.08µM*
COc1ccc(COC(=O)c2cccc(S(=O)(=O)N3CCCC3)c2)cc1F | ? | 11.3 | -5.8 | -1.7 | 11.7µM*
COc1ccc(NC(=O)Nc2ccc3c(c2)C(=O)N([C@H](C)CO)C[C@H](C)[C@H](CN(C)C)OCCCC[C@@H](C)O3)cc1 | / | -2.7 | / | / | /
COc1ccc(Cl)cc1NC(=O)CNC(c1ccccc1)c1ccccc1 | ? | 16.6 | 14.0 | 3.3 | 1.65µM*

Compound activity deposited in PubChem BioAssay by National Center for Advancing Translational Sciences (NCATS).
